Values joined by “and” are separate entries in the source; they are usually repeats but may differ in a detail not shown here. Equal entries are not always repeated.
Biological target: Glucose transporter (Leishmania mexicana) (UniProt O61059)
Experiment: ST_JUDE_LEISH: Cytotoxicity at 2uM final concentration against transgenic Leishmania Mexicana promastigotes LmGT2 that are glucose transport deficient and complemented with the L. Mexicana glucose transporter 2. Activity is measured by DNA content using SYBR green in vitro
Type: functional

| SMILES | inhibition |
| --- | --- |
| O=C(/C=C/c1ccc(C(F)(F)F)cc1)NC1CCC(CN2CCC(c3c[nH]c4ccccc34)CC2)CC1 (centres undefined) | 0.63% and -2.05% |
| O=C(Cc1cc(=O)oc2cc(O)ccc12)NC1CCC(CN2CCC(c3c[nH]c4ccccc34)CC2)CC1 (centres undefined) | 2.14% |
| CC[C@H]1CN2CC[C@H]1C[C@H]2[C@H](O)c1cc(/C=C/c2ccc(F)cc2)nc2ccc(OC)cc12 | 2.03% |
| O=C(/C=C/c1ccc(Cl)c(Cl)c1)NC1CCC(CN2CCC(c3c[nH]c4cc(C(F)(F)F)ccc34)CC2)CC1 (centres undefined) | 12.7% and 2.07% |
| O=C(/C=C/c1ccc(Cl)c(Cl)c1)N1CCC(CN2CCC(c3c(-c4ccccc4)[nH]c4ccccc34)CC2)CC1 | 0.62% |
| O=C(NC1CCC(CN2CCC(c3c[nH]c4ccccc34)CC2)CC1)c1cn(Cc2ccccc2)c2ccccc12 (centres undefined) | -1.09% |
| c1ccc2c(NCCCCCCCCCNc3c4ccccc4nc4ccccc34)c3ccccc3nc2c1 | 2.42% |
| CCC(C)CN1CCC(N(C)c2cc(NC(=O)c3ccc(F)cc3)ccn2)CC1 (centres undefined) | 2.38% |
| O=C(Cc1c(-c2ccccc2)[nH]c2ccccc12)NC1CCC(CN2CCC(c3c[nH]c4ccccc34)CC2)CC1 (centres undefined) | 2.03% |
| O=C(/C=C/c1ccc(Cl)c(Cl)c1)N1CCC(CN2CCC(c3c[nH]c4ccccc34)C(O)C2)CC1 (centres undefined) | 0.72% |
| O=C(Nc1ccc(CN2CCC(c3c[nH]c4ccc(O)cc34)CC2)cc1)c1ccc(-c2ccccc2)cc1 | 5.18% |
| Cc1[nH]c2cc(Cl)ccc2c1C1=CCN(CCCCC2(C)C(=O)Nc3ccccc32)CC1 (centres undefined) | 1.15% |
| Cc1[nH]c2ccc(O)cc2c1C1CCN(CC2CCC(NC(=O)/C=C/c3c(Cl)cccc3Cl)CC2)CC1 (centres undefined) | 3.62% |
| CNCCN(C)C(=O)Oc1c(Br)c(C)nc(C)c1-c1ccc(Oc2ccc(OC(F)(F)F)cc2)cc1 | 5.59% |
| CC[C@H]1CN2CC[C@H]1C[C@H]2[C@H](O)c1ccnc2ccc(C#N)cc12 | 2.19% |
| CN1CC=C(c2c[nH]c3ccc(Br)cc23)CC1 | -0.72% |
| Oc1ccc2[nH]cc(C3=CCN(CCc4ccccc4)CC3)c2c1 | 13.4% |
| CCCCCC(C)C(C)c1cc(O)c2c(c1)OC1(C(C)C)CC(O)C(C)C2C1 (centres undefined) | 6.4% |
| Cc1c2ccncc2c(C)c2c1[nH]c1ccccc12 | 14.7% |
| O=C(/C=C/c1ccc(Cl)c(Cl)c1)NCCCCCN1C2CCC1CC(c1c[nH]c3ccccc13)C2 (centres undefined) | 2.33% |
| O=C(C=Cc1cccc(Cl)c1Cl)NC1CCC(CN2CCC(c3c[nH]c4ccccc34)CC2)CC1 (centres undefined) | 11.8% and -0.36% |
| COc1ccc(C[C@H]2NC[C@H](O)[C@H]2OC(C)=O)cc1 | 92.1% |
| CC(=O)N(Cc1ccccc1-c1cccc(CNCCc2ccccc2)c1)C1CCN(Cc2ccccc2)CC1 | 7.27% |
| CO/C(=C\C=C\c1cc2cc(Cl)c(Cl)cc2[nH]1)C(=O)N[C@H]1CN2CCC1CC2 | -0.34% |
